Casp6 inh = caspase-6 (human) enzyme inhibition; hit rate 0.53% among 350,000; P55212; inhibition, % at 12.5 µM; purified caspase-6, Z-VEID-R110 cleavage fluorescence; AID 686996;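 active = mean inhibition across replicates at least about 35%, with every replicate also reaching that limit, limit read from the data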;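 also: 0% = median of neutral control wells and 100% = no fluorescence left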
NSD2 inh = NSD2 (human) methyltransferase inhibition; O96028; AID 743445; hit rate 0.54% among 310,000; inhibition, % at 12.5 µM; NSD2 peptide methylation, AlphaScreen, 120 min; in the data active = inhibition above about 50%
Target sequence (O96028 whole entry, looked up): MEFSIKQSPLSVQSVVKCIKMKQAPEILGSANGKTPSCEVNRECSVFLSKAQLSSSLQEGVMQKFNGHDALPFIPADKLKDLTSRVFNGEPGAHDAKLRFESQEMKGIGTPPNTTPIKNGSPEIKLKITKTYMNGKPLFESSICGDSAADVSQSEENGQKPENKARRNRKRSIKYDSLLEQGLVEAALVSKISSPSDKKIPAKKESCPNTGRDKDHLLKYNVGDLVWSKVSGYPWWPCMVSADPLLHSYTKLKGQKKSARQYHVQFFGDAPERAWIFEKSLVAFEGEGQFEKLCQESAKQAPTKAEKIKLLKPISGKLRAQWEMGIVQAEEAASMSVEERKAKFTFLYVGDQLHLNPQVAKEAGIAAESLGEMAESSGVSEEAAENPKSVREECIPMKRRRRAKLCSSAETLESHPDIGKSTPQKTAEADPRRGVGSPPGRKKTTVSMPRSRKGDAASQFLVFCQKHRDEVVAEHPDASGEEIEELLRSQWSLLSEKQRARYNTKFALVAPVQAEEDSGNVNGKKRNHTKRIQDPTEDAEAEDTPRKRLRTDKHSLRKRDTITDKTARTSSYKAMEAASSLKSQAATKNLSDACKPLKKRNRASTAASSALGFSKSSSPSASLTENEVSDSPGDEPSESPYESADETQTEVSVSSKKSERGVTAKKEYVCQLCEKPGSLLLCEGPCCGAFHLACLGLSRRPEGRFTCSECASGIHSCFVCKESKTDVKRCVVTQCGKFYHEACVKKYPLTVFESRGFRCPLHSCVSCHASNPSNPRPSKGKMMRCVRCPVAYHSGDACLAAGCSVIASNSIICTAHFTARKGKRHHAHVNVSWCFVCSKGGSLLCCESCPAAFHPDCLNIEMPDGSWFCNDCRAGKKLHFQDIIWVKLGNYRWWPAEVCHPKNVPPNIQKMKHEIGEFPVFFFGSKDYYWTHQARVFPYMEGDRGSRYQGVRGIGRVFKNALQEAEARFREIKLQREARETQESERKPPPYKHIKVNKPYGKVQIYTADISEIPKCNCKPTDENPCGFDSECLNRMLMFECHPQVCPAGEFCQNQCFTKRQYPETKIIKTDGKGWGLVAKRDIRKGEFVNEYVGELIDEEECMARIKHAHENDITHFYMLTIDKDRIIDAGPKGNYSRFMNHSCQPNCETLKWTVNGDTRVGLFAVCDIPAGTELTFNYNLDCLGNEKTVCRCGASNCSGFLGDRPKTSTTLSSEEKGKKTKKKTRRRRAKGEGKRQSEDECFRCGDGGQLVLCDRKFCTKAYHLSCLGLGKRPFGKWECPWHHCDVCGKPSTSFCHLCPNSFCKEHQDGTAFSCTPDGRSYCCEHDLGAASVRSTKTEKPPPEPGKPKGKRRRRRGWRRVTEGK
MLL AF4-AF9 inh = blocks AF4 peptide binding to human AF9; P42568; AlphaScreen, biotin-AF4 peptide binding to FLAG-AF9; inhibition, % at 10 µM; hit rate 0.47% among 350,000; AID 651704;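 active = every replicate reaching a set inhibition limit, whatever the replicate mean, cut at about 25% in these data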;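 also: 0% = plate neutral control median and 100% = total signal loss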
RAD52 anneal inh = blocks human RAD52 DNA annealing. P43351. recombinant RAD52 DNA annealing, FRET fluorescence. inhibition, % at 18.7 µM. hit rate 0.46% among 360,000;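 active = every replicate showing at least 50% inhibition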
miR122 inh = inhibitors of miR-122 in Huh7 cells. Huh7 miR-122 Renilla luciferase sensor, 48 h; neutral wells = 0, positive control = 100. activation (reporter increase), % at 12.5 µM. hit rate 0.3% among 340,000. AID 602342;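 active = mean replicate activation score at least 90 and every replicate individually at or above 90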;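 also: higher luciferase means less miR-122 activity so hits act as miR-122 inhibitors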
Alpha artifact = AlphaScreen assay artifact in NSD2 counter-screen | shares compounds with NSD2 inh | AlphaScreen artifact counterscreen, preloaded methylated H4 peptide | AC35, µM (doses to about 10 µM), without a hit: at the top dose activity change, negative = signal loss | hit rate 9.4% among 1,500 | AID 1053174; call rule not given here
* = called active by the depositor; . = not tested or not shown; [ ] = dose if it differs, or a comment. An excerpt weighted towards active compounds, which were near 1.5% of everything screened.

SMILES	Casp6 inh	NSD2 inh	MLL AF4-AF9 inh	RAD52 anneal inh	miR122 inh	Alpha artifact
COc1ccc(/C=C2/SC(=S)N(CC(=O)O)C2=O)cc1OCc1ccc(Cl)cc1	31	14	2	-19	.	.
CC(C)C(=O)Nc1ccc2c(c1)C(=O)N(C)[C@@H]1CC[C@@H](CC(=O)NCc3ccccc3F)O[C@H]1CO2	.	.	.	.	33[16.7 µM]	.
Cc1ccc(S(=O)(=O)N2CCN(c3nc(CN4CCOCC4)nc4sc(C)c(C)c34)CC2)c(C)c1	.	8	.	.	.	.
COc1ccc2c3c(n(C)c2c1)[C@@H](CO)NCC31CN(Cc2cc(-c3ccccc3)on2)C1	.	.	5	33	.	.
C[C@@H]1CN([C@H](C)CO)C(=O)c2cc(NC(=O)CCN3CCOCC3)ccc2O[C@H]1CN(C)Cc1ccc(C(F)(F)F)cc1	-6	.	1	-24	1[16.7 µM]	.
N#Cc1ccc(-c2ccco2)nc1SCc1ccccc1	.	55*	.	.	49	-1%
O=C(OC(C(=O)NC1CCCCC1)c1ccccn1)c1cccs1 (configuration not stated)	.	114*	.	.	-4	-2%
COc1ccc(-n2nc3c(c2NC(=O)c2ccccc2)CS(=O)(=O)C3)cc1	1	2	-1	-17	-2	.
Oc1ccccc1/C=N/Nc1cc(N2CCCC2)nc(N2CCCC2)n1	.	54*	.	.	53	-14%
CCN1CCc2nc3ccccc3c(C(=O)Nc3ccc(NC(C)=O)cc3)c2C1	-4	59*	-16	-13	3	0%
Cc1ccccc1N1CC(C(=O)Nc2ccc(S(=O)(=O)N3CCCCC3)cc2)CC1=O (configuration not stated)	-2	2	-1	-5	-3	.
O=C(NCCCO)c1ccc2nc(-c3ccco3)c(-c3ccco3)nc2c1	55*	107*	-8	23	0	-2%
CN1c2ccc(-c3ccc(F)cc3)cc2[C@@H]2[C@@H](CCN2S(=O)(=O)c2cccc(F)c2)[C@@H]1CO	0	.	10	-6	13[16.7 µM]	.
COc1ccc(CC2=CC(=O)c3ccccc3C2=O)cc1	4	55*	-3	-32	-30	-4%
Cc1cccc(NC(=O)c2ccc(NS(=O)(=O)c3cccc4cccnc34)cc2)c1	0	53*	1	-7	-5	-5%
CC(C)n1c(NCc2nc3ccccc3n2C)nc2ccccc21	.	120*	.	.	0	5%
O=C(CN1C(=O)S/C(=C/c2cccn2-c2ccc(O)cc2)C1=O)N1CCCC1	1	1	10	-39	-5	.
COCCCNC(=O)CN1C(=O)COc2ccc(S(=O)(=O)N3CCCCCC3)cc21	1	-3	-4	-2	-2	.
Cc1ccnc(-n2c(CCN3C(=O)c4ccccc4C3=O)nc3ccccc3c2=O)c1	.	52*	.	.	7	-1%
C[C@@H]1CN([C@H](C)CO)C(=O)Cc2cc(NC(=O)CCN3CCOCC3)ccc2O[C@@H]1CN(C)C(=O)Nc1ccc2c(c1)OCO2	2	.	-1	-3	7[16.7 µM]	.
Cc1noc(C)c1NC(=O)N[C@@H]1C=C[C@H](CC(=O)N2CCN(C)CC2)O[C@H]1CO	-1	.	-1	-12	.	.
COCC#Cc1cnc2c(c1)C(=O)N([C@H](C)CO)C[C@@H](C)[C@H](CN(C)C(=O)C1CCC1)O2	0	.	-6	3	-5[16.7 µM]	.
O=C(COC(=O)c1cccs1)NC1CC1	.	-1	.	.	.	.
CC1CN(Cc2c(O)ccc3c(=O)c(-c4ccccc4Cl)coc23)CC(C)O1 (configuration not stated)	-1	61*	-2	-9	-6	-1%
CCOC(=O)/C=C(\C)Sc1cc(=O)oc2ccccc12	.	-1	.	.	7	.
SMILES	Casp6 inh	NSD2 inh	MLL AF4-AF9 inh	RAD52 anneal inh	miR122 inh	Alpha artifact
COc1ccc(NC(=O)N(C)C[C@@H]2Oc3c(NS(=O)(=O)c4ccc(C)cc4)cccc3C(=O)N([C@@H](C)CO)C[C@H]2C)cc1	4	.	-3	4	8[16.7 µM]	.
CCOC(=O)C1CCN(CC(C)(C)NS(=O)(=O)c2ccc(Cl)cc2)CC1	-1	-9	2	-11	.	.
CCCCc1ccc(NC(=O)CSc2nc(=O)n(CCN(CC)CC)c3c2CCCC3)cc1	16	66*	1	7	-17	-3%
Cc1ccc(NC(=O)CCn2c(=O)oc3ccccc32)cc1	.	55*	.	.	-9	-1%
CCN(CCNC(=O)c1ccc(C#N)cc1)c1cccc(C)c1	.	25	.	.	-2	.
Cc1ccc(S(=O)(=O)N(C)C[C@@H]2Oc3ccc(NC(=O)Nc4cccc5ccccc45)cc3C(=O)N([C@@H](C)CO)C[C@H]2C)cc1	.	.	.	.	-9[16.7 µM]	.
CNCCCC12CCC(c3ccccc31)c1ccccc12	-1	84*	3	3	-4	1%
CCN(CC)Cc1cc(O)c(CN(CC)CC)cc1O	19	100*	11	-73	.	1%
Cc1ccc(NC2=C/C(=N/S(=O)(=O)c3cccs3)c3ccccc3C2=O)cc1C	0	0	-4	8	2	.
CCCNC(=O)N1CC2(CN(C(=O)Cc3cccnc3)C2)c2c([nH]c3cc(OC)ccc23)[C@@H]1CO	-1	.	-4	15	.	.
CCc1cccc(NC(=O)CCCN2C(=O)NC(C)(C)C2=O)c1	-2	-3	-1	-17	-1	.
COc1ccc2c(=O)c3ccccc3oc2c1	-7	.	-3	-11	-6	.
CNc1nc(Oc2cccc(F)c2)c2sccc2n1	0	-1	-2	12	2	.
O=C(N[C@@H]1CC[C@@H](CC(=O)N2CCOCC2)O[C@@H]1CO)c1ccccn1	3	.	0	4	.	.
Oc1cccc2c(NC(=S)Nc3ccc(OC(F)F)cc3)cccc12	81*	92*	16	-12	.	-6%
COCCN1CC(=O)N2C(c3cccc(C)c3)c3[nH]c4ccccc4c3C[C@H]2C1=O (some centres not stated)	3	52*	1	-11	.	-7%
CCC1CCc2sc(C(=O)O)cc2C1 (configuration not stated)	.	0	.	.	1	.
Cc1ccccc1NC(=S)Nc1cccc2cnccc12	17	104*	1	7	3	6%
COc1ccc(C)cc1COC(=O)c1[nH]c(C)c(C(C)=O)c1C	0	55*	9	-39	3	-2%
CCOc1ccc(C(=O)NCC(=O)OCc2cc([N+](=O)[O-])cc3c2OCOC3)cc1OCC	4	1	0	-6	-11	.
C[C@@H]1CN([C@H](C)CO)C(=O)Cc2cc(NC(=O)CCN3CCOCC3)ccc2O[C@H]1CN(C)C(=O)Nc1ccccc1	-1	.	-3	-11	-5[16.7 µM]	.
CC1(CC(=O)N/N=C/c2cc([N+](=O)[O-])c(O)cc2O)OCCO1	69*	60*	-4	-21	-5	0%
COc1ccc(S(=O)(=O)N2CCCCC2)cc1NC(=O)Cc1ccsc1	-1	51*	4	-16	2	-4%
N#Cc1c(SCC(=O)OCc2ccccc2)nsc1SCC(=O)OCc1ccccc1	-5	126*	.	-4	14	-4%

Screening results (PubChem BioAssay)
